# Compounds without any hit were thinned out: in the full panel of roughly 83,000, 20% have a hit.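 For each line, cells grew in 96-well plates with the test compound present at a single concentration for 48 hours.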 Activity calls are given as the source filed them.
# Tested on: A549/ATCC NSCLC
# Test: NCI-60 one-dose screen, 48 h (100 = growth as untreated, 0 = no growth, -100 = all killed)
# Settings: 10 µM unless noted
# Description: Growth inhibition of the A549/ATCC human Non-Small Cell Lung tumor cell line is measured as a screen for anti-cancer activity. Cells are grown in 96 well plates and exposed to the test compound for 48 hours. Compounds are tested at a single concentration, which is 10^-5 M for most compounds. The reported endpoint is percent growth (GI% or GIPRCNT), where numbers from 0 - 100% represent growth inhibition, and numbers from -100% - 0 represent cell death. For example, a value of 40 represents 60% growth inhibition. A value of 0 means no net growth occurred over the course of the experiment. A value of -40 indicates 40% of cells at the beginning of the experiment died by the end of the experiment. A value of -100 means all cells are dead at the end of the experiment.
# NCI-60 Human Tumor Cell Lines Screen was performed using the standard one-dose NCI protocol, which is described in more detail at https://dtp.cancer.gov/discovery_development/nci-60/default.htm.
# Compounds with GIPRCNT values below 10 were considered active. Activity score was based on GIPRCNT using the following formula: […]
# Score is 0 for GIPRCNT values of 100 or above, 50 for GIPRCNT values of 0, and 100 for GIPRCNT values of -100.
row,SMILES,growth
1,O=C(Nc1ccncc1)C(=O)c1cn(S(=O)(=O)c2ccc(Oc3ccccc3)cc2)c2ccccc12,71.8% (inactive)
2,O=c1cc(Cc2ccc([N+](=O)[O-])cc2)[nH]c(=O)[nH]1,106% (inactive)
3,CCCCOc1ccc(/C=C2/SC(N3CCOCC3)=NC2=O)cc1OCC,96% (inactive)
4,CC1=NC2=CC=CC3=NC(C(Cl)(Cl)Cl)=NC(=N1)N23,80% (inactive)
5,COc1ccc(-c2nc(SCCC(C)C)nc(Nc3ccc(F)c(Cl)c3)c2C#N)cc1,58.9% (inactive)
6,O=C(Nc1cccc(-n2cc(-c3ccncc3)c(-c3ccc(Cl)c(O)c3)n2)c1)c1ccc(N2CCOCC2)c(C(F)(F)F)c1,31.4% (inactive)
7,COc1cc(Nc2nc(N[C@H]3CCCC[C@@H]3N)nc3cc[nH]c(=O)c23)cc(OC)c1,19.1% (inactive)
8,ClC(Cl)c1nc(-c2cccnc2)n2nc(-c3ccccc3)cc2n1,-16.8% (active)
9,CC(C)(C)n1cc(-c2ccnc(NCCNS(=O)(=O)c3ccc(F)cc3)c2)c(-c2cccc(O)c2)n1,47.5% (inactive)
10,COc1ccc(Nc2nc(N)nc3c2CCN(Cc2ccc(OC)cc2OC)C3=O)cc1,85.6% (inactive)
11,O=S(=O)(NCCNc1nccc(-c2c(-c3cccc(O)c3)nc3sccn23)n1)c1ccc(F)cc1,52% (inactive)
12,COc1ccc(N=Cc2c(O)ccc3c2oc2cc(Cl)c(O)c(Cl)c23)cc1,95.5% (inactive)
13,CCC(=O)Oc1ccc(/C(=C(/C)Cc2cccc(OC)c2)c2ccc(OCCN(C)C)cc2)cc1,97.7% (inactive)
14,C/C=C(\C)C(C(=O)NC1CCCCC1)N(C(=O)C1CCc2cc(F)ccc2O1)c1ccc(Cl)cc1 (stereo not given),96.2% (inactive)
15,O=C(Nc1ccncc1)C(=O)c1cn(S(=O)(=O)c2ccccc2F)c2ccccc12,71.8% (inactive)
16,COc1ccc(S(=O)(=O)n2ccc(-c3ccc4c(c3)CCC(C)(C)O4)n2)cc1OC,67.1% (inactive)
17,NC(N)=Nc1nc2ccccc2o1,109% (inactive)
18,O=C(O)Cc1cccc(=O)c(O)c1C(=O)O,104% (inactive)
19,N=C(N)c1ccc(-c2ccc(-c3cncc4ccccc34)s2)cc1F,-76.8% (active)
20,CC(C)(C)n1cc(-c2ccnc(NCCCNS(=O)(=O)c3ccccc3)c2)c(-c2cccc(O)c2)n1,38% (inactive)

row,SMILES,growth
1,CC(C)(C)OC(=O)NCCc1ccc(N=C=S)cc1,77.4% (inactive)
2,CCCCOc1ccc(/C=C2/SC(N3CCCC3)=NC2=O)cc1,94.7% (inactive)
3,CCOC(=O)CC(=O)OC,101% (inactive)
4,C/C=C/C1=CN2C(=O)c3cc(OC4OC(C)C(NC)C(C)(O)C4O)c(C)cc3N=C[C@@H]2C1 (stereo not given in full),7.17% (active)
5,COc1ccc(CNCCCN2C(=O)c3ccc4c5c(ccc(c35)C2=O)C(=O)N(CCCNCCCCNCCCN)C4=O)c(OC)c1OC,25.3% (inactive)
6,CCCCCCCCCCCCCCCCCCNC(=O)[C@H]1CSC(c2ccc(OC)cc2O)N1 (stereo not given in full),73.8% (inactive)
7,Cc1ccc(S(=O)(=O)NCCNc2nccc(-c3c(-c4ccc(O)cc4)nc4sccn34)n2)cc1,94.1% (inactive)
8,CCOC(=O)C1CCNC(=O)C1=O (stereo not given),109% (inactive)
9,O=C(c1ccccc1)C1OC1c1ccc([N+](=O)[O-])cc1 (stereo not given),85.6% (inactive)
10,CCOc1cc2c(Cl)ncnc2c(OCC)c1OCC,95.6% (inactive)
11,COc1ccc(Nc2[nH]n3c(=O)cc(-c4ccccc4)nc3c2C(=O)Nc2ccc(C)cc2)c(OC)c1,88.7% (inactive)
12,O=C(O)/C=C/C(=O)c1ccc(Cl)cc1,95.3% (inactive)
13,CC1(c2ccc(Cl)cc2)OC(=O)CC(=O)O1,99.1% (inactive)
14,COc1cc(-c2nn(-c3cccc(NC(=O)Nc4ccc(Cl)c(Cl)c4)c3)cc2-c2ccncc2)ccc1Cl,-5.88% (active)
15,C=C1C(=O)O[C@H]2[C@H]1CC/C(Cn1cc(CNC(=O)c3cc4ccccc4[nH]3)nn1)=C\CC[C@@]1(C)O[C@@H]21,93.4% (inactive)
16,O=C1C(Cl)=C(Nc2ccccn2)C(=O)c2ccccc21,104% (inactive)
17,Cc1ccc2ccccc2c1C[n+]1ccccc1,99.1% (inactive)
18,O=C(NNC(=O)N1c2ccccc2C=Cc2ccccc21)c1ccccc1,103% (inactive)
19,CCOC(=O)c1c(NS(=O)(=O)c2ccc(C)cc2)sc2c1CCC1(C2)OCCO1,103% (inactive)
20,Cc1ccc2nc(Cl)cc(=O)n2c1,113% (inactive)
